Compound activity: PubChem BioAssay, National Center for Advancing Translational Sciences (NCATS)
Shiga inhibitor – Shiga toxin inhibition | Vero cells, Shiga toxin protein synthesis inhibition reporter | inhibition, % at 38.7 µM | 290,000 compounds, 9.2% hits | AID 2315; in the data active = inhibition mostly above about 28%, no sharp cut-off; inactive = mostly below about 43%; also: 0% is about no effect
LmPK inhibitor – blocks Leishmania mexicana pyruvate kinase activity. purified LmPK, Kinase-Glo ATP luminescence, 1 h. Potency, µM (series often up to 57.5 µM), for the others: at the highest dose activity change, negative = inhibition, actives largely listed as inhibitors. 290,000 compounds, 0.37% hits; active = well fitted curve in the direction sought with a large enough effect; inconclusive = small, poorly fitted or top-dose-only effect, or another doubt; inactive = no such curve, though single readings can be large; an effect the other way counts as inactive or inconclusive; also: potency is read from the fitted curve at half-maximal effect; % is scaled to controls: 0 for no effect and ±100 for the full control effect
Target sequence (Q27686 whole entry, looked up): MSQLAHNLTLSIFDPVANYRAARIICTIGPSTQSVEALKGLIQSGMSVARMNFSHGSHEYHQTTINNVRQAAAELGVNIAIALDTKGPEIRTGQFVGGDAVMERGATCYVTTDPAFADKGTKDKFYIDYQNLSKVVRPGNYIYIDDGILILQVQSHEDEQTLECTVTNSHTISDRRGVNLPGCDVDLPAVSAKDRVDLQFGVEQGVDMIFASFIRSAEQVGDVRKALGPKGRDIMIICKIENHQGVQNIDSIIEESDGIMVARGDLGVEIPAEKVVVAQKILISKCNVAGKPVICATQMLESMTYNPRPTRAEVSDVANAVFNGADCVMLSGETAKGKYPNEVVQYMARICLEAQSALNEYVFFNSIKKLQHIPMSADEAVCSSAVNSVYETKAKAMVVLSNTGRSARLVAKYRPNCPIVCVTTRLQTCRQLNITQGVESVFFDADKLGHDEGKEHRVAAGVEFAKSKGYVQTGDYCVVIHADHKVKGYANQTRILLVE
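In 50 mM imidazole pH 7.2 with 7 mM MgCl2, LmPK (0.1 nM) turned over PEP (0.5 mM) and ADP (0.1 mM) for 1 h at room temperature. Luciferase read-out of ATP.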
Cycloheximide cs – counter-screen hit for Shiga toxin inhibitors, cycloheximide. cell reporter, cycloheximide protein synthesis inhibition counterscreen. max response, %. 300,000 compounds, 12% hits; in the data active = max response mostly above about 13%, no sharp cut-off; inactive = mostly below about 14%; also: read at 38.3 µM for the half of the compounds with a filed dose; 0% is about no effect
NS1 function inh – inhibitors of influenza NS1 protein function. Potency, µM (highest dose often 46.1 µM), without a hit: at the highest dose activity, positive = more growth. 270,000 compounds, 0.4% hits. AID 2326; also: potency is read from the fitted curve at half-maximal effect; actives are rising curves; nearly all actives have a fitted effect of over 50% in size
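A cell-based growth assay was used: compounds that relieve NS1-induced slow growth of budding yeast raise OD600. Assay medium was yeast nitrogen base with ammonium sulphate and -URA supplement, pH 6.0, with 2% galactose.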
SARS PLP yeast – SARS-CoV PLP inhibition in yeast | S. cerevisiae expressing SARS-CoV PLpro, growth rescue | Potency, µM (highest dose often 32.9 µM), for inactives: at the top dose activity, positive = growth rescue, usual class: activators | 330,000 compounds, 0.19% hits; also: potency is read from the fitted curve at half-maximal effect; 0% is about no effect; nearly all actives have a fitted effect of over 55% in size
Tb PYK inh – T. brucei pyruvate kinase inhibition. Q57TT1. TbPYK enzyme, Kinase-Glo Plus ATP luminescence, 45 min. Potency, µM (series often up to 76.8 µM), for inactives: top-dose activity, negative = inhibition, most hits filed as inhibitors. 410,000 compounds, 0.12% hits. AID 624173; active = well fitted curve in the direction sought with a large enough effect; inconclusive = small, poorly fitted or top-dose-only effect, or another doubt; inactive = no such curve, though single readings can be large; an effect the other way counts as inactive or inconclusive; also: potency is read from the fitted curve at half-maximal effect; % is scaled to controls: 0 for no effect and ±100 for the full control effect; nearly all actives have a fitted effect of over 50% in size
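Assay buffer: 50 mM TEA pH 7.2, 100 mM KCl, 10 mM MgCl2, 0.05% BSA, 0.01% Tween-20. Pyruvate kinase from T. brucei plus substrate met compound, then ADP (130 uM final). Luminescence was read post 45 min RT.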
Starred values were filed as active, the others as inactive; u = inconclusive; x = no result given. Only a selection was taken, and hits are over-represented in it overall. Unless noted, calls follow the shape of the full dose curve.

SMILES	Shiga inhibitor	LmPK inhibitor	Cycloheximide cs	NS1 function inh	SARS PLP yeast	Tb PYK inh
COc1cc(C=O)ccc1OCc1cccc(Br)c1	70.4*	-8.3%	46.7*	-44.2%	3.5%	0.0%
O=C(Nc1ncccc1Cl)c1cc2ccccc2o1	72.8*	-23.1%	29.8*	-13.1%	-2.1%	0.7%
Cc1ccccc1NC(=O)c1nc2nccc(C)n2n1	71.7*	u	37.6*	x	-1.3%	x
Cc1cc2c(=O)n(Cc3ccco3)c(SCC(=O)c3ccc(Cl)s3)nc2s1	29.2	1.5%	16.3*	1.1%	2.6%	-13.9%
CS(=O)(=O)Nc1cccc(C2=NN(S(=O)(=O)c3ccccc3)C(c3ccco3)C2)c1 (stereo unspecified)	36.7	-1.7%	16.4*	x	1.7%	-27.6%
CN(C(=S)NC(=O)c1ccccc1Br)C1CCCCC1	24.9	-0.4%	4.3	-10.1%	3.3%	-6.4%
Cc1cccc(NC(=O)C2CCC(CNS(=O)(=O)c3ccc4c(c3)CCCC(=O)N4)CC2)c1C (stereo unspecified)	x	x	x	x	x	0.1%
COc1ccc2cc(C#N)c(SCC(=O)N3CCCC3)nc2c1	14.2	2.4%	2.8	u	-3.2%	3.4%
CC(/C=N/NC(=O)c1cccs1)=C\c1ccccc1	144.9*	0.5%	41.8*	x	-5.1%	-6.6%
CCC(=O)Nc1nc(C)c(-c2csc(Nc3ccccn3)n2)s1	103.1*	0.0%	33.2*	x	-3.9%	0.4%
C/C(=N\NC(=O)c1cc(Br)ccc1O)c1cccc(NC(=O)c2ccccc2F)c1	43.3*	-13.9%	18.8	-39.6%	-10.2%	-5.0%
CCCOc1ccc(N2C(=O)CC(N(Cc3ccc(OC)cc3)C(=S)Nc3ccccc3)C2=O)cc1 (stereo unspecified)	30.3	4.2%	25.3*	5.7%	12.6%	1.1%
Cc1nnc(NC(=O)c2c(-c3ccccc3)noc2C)s1	1.3	-9.9%	-1.6	-8.4%	-7.3%	-5.4%
O=C(Nc1ccc(OC(F)(F)F)cc1)C1CCCN(C(=O)c2ccc(Cl)cc2)C1 (stereo unspecified)	x	x	x	x	-0.5%	-4.7%
CCOC(=O)N1CCN(C(=O)c2ccccc2NC(=O)c2ccc(F)cc2)CC1	5.4	0.4%	-0.7	-7.8%	16.1%	-16.8%
Cc1cc(C)c2oc(-c3ccc(C)c(NC(=S)NC(=O)/C=C/c4ccco4)c3)nc2c1	44.2*	-1.7%	29.2*	12.0%	u	10.0%
O=C(COC(=O)c1ccccn1)c1ccc([N+](=O)[O-])cc1	40.7*	-1.1%	10.3	4.2%	-2.1%	-3.1%
CN(C)c1nc(N)c([N+](=O)[O-])c(N2CCCCCC2)n1	1.4	-3.1%	-1.0	-7.4%	2.5%	8.1%
Cc1ccc(S(=O)(=O)Oc2cccc([N+](=O)[O-])c2)cc1	x	x	x	x	x	-0.7%
COc1ccc(/C=N/NC(=O)c2ccn[nH]2)cc1COc1ccc([N+](=O)[O-])c(C)c1	55.1*	-2.4%	34.7*	10.6%	-0.9%	1.9%
CCN(CCNC(=O)C1CCN(Cc2nc(-c3ccc(Cl)cc3)oc2C)CC1)c1ccccc1	-4.9	2.7%	1.5	-5.3%	-2.8%	3.8%
Cc1ccc(NC(=O)N2CCN(c3nnc(C)c4c(C)n(-c5ccccc5)nc34)CC2)cc1Cl	x	x	x	x	x	3.8%
N/C(=N\OC(=O)c1cccs1)c1cccc(Br)c1	77.5*	15.8µM*	39.3*	-76.3%	-5.3%	-5.4%
C/C(=N/NC(=O)c1ccoc1C)c1cccc(NC(=O)C(F)(F)F)c1	104.5*	-5.8%	59.4*	-2.7%	0.4%	-0.1%
CCOc1ccc2nc(N3CCCCCC3)sc2c1	102.1*	-4.9%	57.2*	-25.5%	-1.9%	-8.5%
SMILES	Shiga inhibitor	LmPK inhibitor	Cycloheximide cs	NS1 function inh	SARS PLP yeast	Tb PYK inh
CCCN1CCN(CC(=O)Nc2nnc(CC)s2)CC1	-3.7	1.8%	0.7	4.4%	-0.8%	6.5%
Cc1ccc(NC(=O)c2oc3ccccc3c2NC(=O)C2CCCO2)cc1C (stereo unspecified)	100.3*	-0.5%	42.1*	x	-5.3%	1.1%
CCCc1ccc(OCc2nc(-c3ccc(NC(=O)c4ccco4)cc3)no2)cc1	56.5	-14.7%	47.0*	-10.5%	-6.6%	4.3%
COC(=O)N1C2CCCCC2=NN(c2ccccc2)N1C(=O)OC (stereo unspecified)	x	x	x	x	x	7.3%
Cc1cc2nc(-c3cccnc3SCC(=O)NC(C)C)[nH]c2cc1C	65.7*	u	79.5*	x	0.7%	-7.5%
CCOC(=O)N1CCN(Cc2nc3cc(NC(=O)c4cccc(C)c4)ccc3n2C(C)C)CC1	x	x	x	x	x	15.3%
COC(=O)c1c(NC(=O)c2ccccc2OC)sc(C(=O)N2CCOCC2)c1C	-16.4	3.2%	-3.5	6.2%	0.2%	0.7%
O=[N+]([O-])c1ccccc1NC(=S)N/N=C/c1ccc(O)c(O)c1	74.3*	-0.1%	22.3*	7.1%	-0.5%	-11.0%
CCOc1ccc(C(C)=O)cc1COc1cccnc1[N+](=O)[O-]	-1.4	-2.2%	-3.0	-69.5%	-3.5%	-6.8%
CCOc1ccc(/C=N/NC(=O)c2cccc3ccccc23)c(OCC)c1	-17.3	7.5%	-1.9	16.5%	10.1%	-3.9%
Cc1nc(-c2ccc(Cl)cc2)oc1COC(C)(C)C(=O)O	x	x	x	x	x	9.5%
Cc1cccc(NC(=O)CCc2ccccc2)c1	111.1	-0.8%	54.4*	x	-5.3%	-1.0%
CCSc1cnn(-c2ccccc2)c(=O)c1Cl	x	x	x	x	x	-3.0%
COc1cccc(-c2oc3c(c2C#CCCO)C(O)CCC3)c1 (stereo unspecified)	x	x	x	x	x	0.1%
COc1ccc(C(=O)NCCNc2nc3ccc(C)cc3cc2C#N)cc1	34.1*	-20.4%	23.0*	7.4%	8.4%	3.6%
COc1ccc(Nc2ccnc3ccccc23)cc1	-3.9	7.5%	17.6*	-6.1%	2.3%	0.8%
